Test results from the supplement of paper PMC10849652.
The full data set covers some 8,800 targets. This sample favours those with a hit. About 0.5% of all pairs of compound and target were hits. Unmarked numbers belong to inactive results.

Tests used:
Test in all cases: log2 fold change, soluble protein after heating vs DMSO (PISA); higher = thermal stabilisation; K562 lysate, 10 uM; active = over 0.2 and 3.5 SD of the protein, either way, in both replicates (recomputed)
lapatinib = compound: CS(=O)(=O)CCNCc1ccc(-c2ccc3ncnc(Nc4ccc(OCc5cccc(F)c5)c(Cl)c4)c3c2)o1 [lapatinib]
Procedure, shortened: (§1)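 To prepare the extract, K562 pellets were dounce-homogenised in PBS pH 7.4 with 1 mM MgCl2, giving crude material at 1 mg/mL protein. This was treated with 10 μM compound for 30 min, then heated in aliquots for 3 min over 48°C-58°C before pooling and addition of NP-40 to 0.5% at 4°C. Centrifugation at 21,000xg for 90 min left soluble protein in the supernatant, which TMTpro 16plex LC-MS/MS quantified with equalised channel sums. Results are log-two fold changes in thermal stability compared with solvent controls, from duplicates.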

pictilisib = compound: CS(=O)(=O)N1CCN(Cc2cc3nc(-c4cccc5[nH]ncc45)nc(N4CCOCC4)c3s2)CC1 [pictilisib]
Procedure, shortened: as §1

crizotinib = compound: C[C@@H](Oc1cc(-c2cnn(C3CCNCC3)c2)cnc1N)c1c(Cl)ccc(F)c1Cl [crizotinib]
Procedure, shortened: as §1

[1] = compound: C[C@H](C1=CC=C(C=C1)C(=O)NC2=C3C=CNC3=NC=C2)N
Procedure, shortened: as §1

duvelisib = compound: C[C@H](Nc1ncnc2nc[nH]c12)c1cc2cccc(Cl)c2c(=O)n1-c1ccccc1 [duvelisib]
Procedure, shortened: as §1

gandotinib = compound: Cc1cc(Nc2cc(CN3CCOCC3)c3nc(C)c(Cc4ccc(Cl)cc4F)n3n2)n[nH]1 [gandotinib]
Procedure, shortened: as §1

tozasertib = compound: Cc1cc(Nc2cc(N3CCN(C)CC3)nc(Sc3ccc(NC(=O)C4CC4)cc3)n2)n[nH]1 [tozasertib]
Procedure, shortened: as §1

doramapimod = compound: Cc1ccc(-n2nc(C(C)(C)C)cc2NC(=O)Nc2ccc(OCCN3CCOCC3)c3ccccc23)cc1 [doramapimod]
Procedure, shortened: as §1

bafetinib = compound: Cc1ccc(NC(=O)c2ccc(CN3CC[C@H](N(C)C)C3)c(C(F)(F)F)c2)cc1Nc1nccc(-c2cncnc2)n1 [bafetinib]
Procedure, shortened: as §1

[2] = compound: Cc1cccc(CC(=O)N2CCc3c2ccc(-c2cn(C)c4ncnc(N)c24)c3F)n1
Procedure, shortened: as §1

nilotinib = compound: Cc1cn(-c2cc(NC(=O)c3ccc(C)c(Nc4nccc(-c5cccnc5)n4)c3)cc(C(F)(F)F)c2)cn1 [nilotinib]
Procedure, shortened: as §1

[3] = compound: Cc1nc(Nc2n[nH]c3c2CN(C(=O)N[C@H](CN(C)C)c2ccccc2)C3(C)C)c2sccc2n1
Procedure, shortened: as §1

dasatinib = compound: Cc1nc(Nc2ncc(C(=O)Nc3c(C)cccc3Cl)s2)cc(N2CCN(CCO)CC2)n1 [dasatinib]
Procedure, shortened: as §1

[4] = compound: Cc1ncc(-c2ccnc(Nc3ccc(S(C)(=O)=O)cc3)n2)n1C(C)C
Procedure, shortened: as §1

[5] = compound: Cn1cc(-c2ccc3c(c2)CCN3C(=O)Cc2cccc(C(F)(F)F)c2)c2c(N)ncnc21
Procedure, shortened: as §1

quisinostat = compound: Cn1cc(CNCC2CCN(c3ncc(C(=O)NO)cn3)CC2)c2ccccc21 [quisinostat]
Procedure, shortened: as §1

tipifarnib = compound: Cn1cncc1[C@@](N)(c1ccc(Cl)cc1)c1ccc2c(c1)c(-c1cccc(Cl)c1)cc(=O)n2C [tipifarnib]
Procedure, shortened: as §1

[6] = compound: NC(=O)Nc1cc(-c2cccc(F)c2)sc1C(=O)N[C@H]1CCCNC1
Procedure, shortened: as §1

[7] = compound: NC(=O)c1cnc(N[C@@H]2CCCC[C@@H]2N)nc1Nc1cccc(-n2nccn2)c1
Procedure, shortened: as §1

[8] = compound: NC1(c2ccc(-c3nc4ccn5c(=O)[nH]nc5c4cc3-c3ccccc3)cc2)CCC1
Procedure, shortened: as §1

Sequence of UniProt Q5BJF2 (Q5BJF2 whole entry, looked up): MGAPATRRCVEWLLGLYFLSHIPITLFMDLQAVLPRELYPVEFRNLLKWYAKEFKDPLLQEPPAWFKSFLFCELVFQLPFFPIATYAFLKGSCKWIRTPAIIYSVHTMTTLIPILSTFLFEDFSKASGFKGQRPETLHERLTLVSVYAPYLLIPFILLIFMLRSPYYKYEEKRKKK
Sequence of UniProt Q8N511 (Q8N511 whole entry, looked up): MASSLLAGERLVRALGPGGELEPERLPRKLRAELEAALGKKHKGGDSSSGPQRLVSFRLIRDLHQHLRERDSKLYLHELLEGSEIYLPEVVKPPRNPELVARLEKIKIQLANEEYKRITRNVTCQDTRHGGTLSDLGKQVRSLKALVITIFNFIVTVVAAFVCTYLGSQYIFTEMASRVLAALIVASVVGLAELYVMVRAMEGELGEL
Sequence of UniProt Q5T6F2 (Q5T6F2 whole entry, looked up): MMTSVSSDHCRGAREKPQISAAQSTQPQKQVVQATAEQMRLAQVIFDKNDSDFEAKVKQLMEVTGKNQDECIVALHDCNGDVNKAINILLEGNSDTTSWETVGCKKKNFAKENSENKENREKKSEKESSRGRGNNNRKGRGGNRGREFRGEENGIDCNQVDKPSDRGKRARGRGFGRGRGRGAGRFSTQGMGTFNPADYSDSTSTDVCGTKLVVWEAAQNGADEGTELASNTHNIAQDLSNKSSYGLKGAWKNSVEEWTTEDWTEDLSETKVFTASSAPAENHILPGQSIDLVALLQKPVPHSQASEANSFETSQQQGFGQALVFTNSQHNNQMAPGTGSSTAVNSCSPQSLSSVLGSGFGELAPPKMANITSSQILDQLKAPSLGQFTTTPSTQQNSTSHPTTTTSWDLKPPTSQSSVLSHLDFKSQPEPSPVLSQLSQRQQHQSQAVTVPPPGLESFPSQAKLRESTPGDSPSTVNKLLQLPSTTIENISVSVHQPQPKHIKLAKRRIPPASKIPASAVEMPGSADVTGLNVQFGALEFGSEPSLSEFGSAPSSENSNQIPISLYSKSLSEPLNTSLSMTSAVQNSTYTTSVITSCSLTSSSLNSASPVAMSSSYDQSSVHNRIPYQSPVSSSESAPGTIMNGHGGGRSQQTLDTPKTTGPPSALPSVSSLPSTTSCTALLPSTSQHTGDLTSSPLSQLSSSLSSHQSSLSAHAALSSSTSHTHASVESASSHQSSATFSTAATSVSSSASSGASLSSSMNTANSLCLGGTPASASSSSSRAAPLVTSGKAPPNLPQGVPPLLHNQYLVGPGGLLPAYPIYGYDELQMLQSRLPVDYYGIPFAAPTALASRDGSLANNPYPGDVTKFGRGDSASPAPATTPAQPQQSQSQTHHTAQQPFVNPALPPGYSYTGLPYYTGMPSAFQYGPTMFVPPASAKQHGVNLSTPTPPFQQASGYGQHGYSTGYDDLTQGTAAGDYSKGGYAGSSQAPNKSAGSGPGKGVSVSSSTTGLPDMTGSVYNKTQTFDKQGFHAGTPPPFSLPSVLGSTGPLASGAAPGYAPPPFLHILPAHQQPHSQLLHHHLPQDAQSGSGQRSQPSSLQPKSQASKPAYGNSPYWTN
Sequence of UniProt Q9UBB9 (Q9UBB9 whole entry, looked up): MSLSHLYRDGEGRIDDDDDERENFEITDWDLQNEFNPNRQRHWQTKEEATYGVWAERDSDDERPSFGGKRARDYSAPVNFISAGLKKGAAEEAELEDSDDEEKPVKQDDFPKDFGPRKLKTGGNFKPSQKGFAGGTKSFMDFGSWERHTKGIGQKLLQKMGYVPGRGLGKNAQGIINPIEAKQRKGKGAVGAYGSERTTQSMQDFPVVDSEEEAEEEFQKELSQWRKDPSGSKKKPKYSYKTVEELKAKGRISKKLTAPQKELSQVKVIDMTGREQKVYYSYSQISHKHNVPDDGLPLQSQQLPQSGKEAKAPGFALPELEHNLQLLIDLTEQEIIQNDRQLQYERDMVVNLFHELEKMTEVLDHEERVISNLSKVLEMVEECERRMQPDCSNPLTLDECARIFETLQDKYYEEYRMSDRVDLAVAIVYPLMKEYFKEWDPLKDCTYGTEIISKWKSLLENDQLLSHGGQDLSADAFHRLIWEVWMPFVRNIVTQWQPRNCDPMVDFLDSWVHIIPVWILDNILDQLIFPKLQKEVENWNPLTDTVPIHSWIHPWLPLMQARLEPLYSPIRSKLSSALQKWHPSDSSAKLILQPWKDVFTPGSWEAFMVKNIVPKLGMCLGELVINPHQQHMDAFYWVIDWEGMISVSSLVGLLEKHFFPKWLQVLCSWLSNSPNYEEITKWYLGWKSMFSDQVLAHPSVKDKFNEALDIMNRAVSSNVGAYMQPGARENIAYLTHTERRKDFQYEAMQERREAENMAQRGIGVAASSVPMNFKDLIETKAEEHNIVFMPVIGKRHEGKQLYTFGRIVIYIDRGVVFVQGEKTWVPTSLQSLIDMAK
Sequence of UniProt P51668 (P51668 whole entry, looked up): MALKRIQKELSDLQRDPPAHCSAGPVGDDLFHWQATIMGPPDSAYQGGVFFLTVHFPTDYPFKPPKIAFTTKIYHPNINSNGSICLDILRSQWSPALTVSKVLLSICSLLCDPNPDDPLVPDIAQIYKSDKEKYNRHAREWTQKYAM
Sequence of UniProt Q9NZ01 (Q9NZ01 whole entry, looked up): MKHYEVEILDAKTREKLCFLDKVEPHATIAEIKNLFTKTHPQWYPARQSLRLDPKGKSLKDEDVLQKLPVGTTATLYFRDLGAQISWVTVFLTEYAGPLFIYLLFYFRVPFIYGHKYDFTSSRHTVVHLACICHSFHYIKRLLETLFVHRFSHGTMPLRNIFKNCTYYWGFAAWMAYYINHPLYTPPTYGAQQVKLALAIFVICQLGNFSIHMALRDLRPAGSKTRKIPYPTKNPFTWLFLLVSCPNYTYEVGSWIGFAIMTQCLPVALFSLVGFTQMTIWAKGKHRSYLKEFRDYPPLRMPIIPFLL
Sequence of UniProt P17480 (P17480 whole entry, looked up): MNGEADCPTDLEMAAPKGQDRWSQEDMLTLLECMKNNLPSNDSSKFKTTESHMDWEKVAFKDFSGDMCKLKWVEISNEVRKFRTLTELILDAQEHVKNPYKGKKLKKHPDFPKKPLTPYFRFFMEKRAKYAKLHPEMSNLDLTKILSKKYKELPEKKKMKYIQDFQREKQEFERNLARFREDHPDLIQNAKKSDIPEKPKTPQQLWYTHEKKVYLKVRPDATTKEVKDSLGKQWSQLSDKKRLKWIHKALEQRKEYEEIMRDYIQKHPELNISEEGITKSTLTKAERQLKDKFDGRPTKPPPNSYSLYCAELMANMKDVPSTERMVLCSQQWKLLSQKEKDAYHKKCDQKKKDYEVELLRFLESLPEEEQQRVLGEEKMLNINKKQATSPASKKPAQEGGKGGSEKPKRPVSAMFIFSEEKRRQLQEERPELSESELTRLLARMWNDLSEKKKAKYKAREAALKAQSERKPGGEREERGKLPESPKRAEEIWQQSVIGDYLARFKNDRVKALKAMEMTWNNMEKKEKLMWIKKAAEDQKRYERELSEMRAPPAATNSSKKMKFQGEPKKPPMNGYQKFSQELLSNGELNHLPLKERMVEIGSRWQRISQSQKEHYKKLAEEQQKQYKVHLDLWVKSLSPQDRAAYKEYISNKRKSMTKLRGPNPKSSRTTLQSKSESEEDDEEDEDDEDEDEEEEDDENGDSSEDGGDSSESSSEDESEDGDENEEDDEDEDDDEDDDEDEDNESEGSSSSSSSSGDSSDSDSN
Sequence of UniProt Q9NX07 (Q9NX07 whole entry, looked up): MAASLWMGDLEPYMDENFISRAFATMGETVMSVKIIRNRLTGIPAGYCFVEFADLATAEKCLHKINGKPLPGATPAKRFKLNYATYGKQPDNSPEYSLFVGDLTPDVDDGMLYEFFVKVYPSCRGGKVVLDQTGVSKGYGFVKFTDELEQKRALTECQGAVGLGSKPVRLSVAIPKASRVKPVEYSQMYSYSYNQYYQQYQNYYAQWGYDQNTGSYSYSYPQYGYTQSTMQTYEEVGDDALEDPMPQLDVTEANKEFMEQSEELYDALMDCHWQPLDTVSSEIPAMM

| Target | log2 fold change (lapatinib) | log2 fold change (pictilisib) | log2 fold change (crizotinib) | log2 fold change [1] | log2 fold change (duvelisib) | log2 fold change (gandotinib) | log2 fold change (tozasertib) | log2 fold change (doramapimod) | log2 fold change (bafetinib) | log2 fold change [2] | log2 fold change (nilotinib) | log2 fold change [3] | log2 fold change (dasatinib) | log2 fold change [4] | log2 fold change [5] | log2 fold change (quisinostat) | log2 fold change (tipifarnib) | log2 fold change [6] | log2 fold change [7] | log2 fold change [8] |
| --- | --- | --- | --- | --- | --- | --- | --- | --- | --- | --- | --- | --- | --- | --- | --- | --- | --- | --- | --- | --- |
| TMEM97 (UniProt Q5BJF2) | -0.052 | -0.004 | 0.113 | -0.277 (active) | 0.014 | 0.17 | -0.013 | -0.127 | -0.015 | 0.12 | 0.098 | 0.053 | 0.018 | 0.124 | -0.005 | 0.046 | 0.057 | 0.011 | -0.034 | 0.023 |
| TMEM199 (UniProt Q8N511) | -0.034 | -0.035 | 0.062 | -0.053 | 0.051 | 0.016 | 0.074 | -0.068 | -0.016 | 0.099 | 0.005 | 0.005 | -0.011 | 0.001 | 0.046 | 0.031 | 0.026 | 0 | 0.005 | 0.068 |
| UBE2D1 (UniProt P51668) | 0.052 | 0.043 | 0.01 | -0.012 | 0.031 | -0.047 | 0.081 | 0.038 | -0.058 | -0.033 | 0.259 (active) | -0.093 | -0.1 | -0.064 | 0.033 | 0.108 | -0.065 | -0.06 | -0.066 | 0.029 |
| UBAP2 (UniProt Q5T6F2) | -0.04 | -0.079 | 0.091 | -0.173 | -0.003 | 0.095 | -0.02 | -0.097 | -0.066 | 0.061 | -0.093 | 0.008 | -0.042 | 0.021 | -0.023 | -0.008 | -0.073 | 0.019 | 0.016 | 0.029 |
| TRNAU1AP (UniProt Q9NX07) | 0 | -0.091 | -0.019 | -0.221 | -0.058 | 0.042 | -0.018 | 0.031 | -0.001 | 0.061 | -0.145 | 0.016 | 0.018 | 0.046 | 0.015 | 0.012 | -0.06 | 0.059 | -0.011 | -0.013 |
| TFIP11 (UniProt Q9UBB9) | -0.032 | 0.061 | -0.085 | -0.031 | -0.053 | -0.097 | 0.051 | 0.043 | -0.114 | 0.06 | 0.004 | 0.003 | -0.059 | 0.035 | 0.01 | -0.067 | -0.005 | 0.048 | 0 | -0.004 |
| TECR (UniProt Q9NZ01) | -0.082 | -0.032 | -0.138 | 0.011 | -0.056 | -0.448 (active) | 0.056 | -0.045 | -0.049 | 0.015 | -0.06 | 0.018 | -0.062 | -0.011 | -0.043 | -0.024 | -0.09 | 0.041 | -0.009 | -0.047 |
| UBTF (UniProt P17480) | -0.013 | -0.024 | -0.037 | 0.071 | -0.015 | -0.103 | 0.004 | -0.008 | -0.039 | -0.011 | 0.001 | 0.031 | -0.021 | -0.039 | 0.004 | 0 | 0.015 | 0.044 | -0.01 | -0.042 |
